Results as given in PubChem BioAssay (Tox21).
Results filed as inconclusive are left out. Activity calls are given as the source filed them. Calls come from the whole dose curve; as a rule, active = well fitted curve in the direction sought with a large enough effect in the repeat runs; inconclusive = weak or mixed curves; inactive = no such curve, though single readings can be large; an effect the other way counts as inactive or inconclusive.

What was measured:
[1] = qHTS RealTime-Glo MT Cell Viability Assay in HEK293 cells - 16 hour (AID 1224872); note: top concentration of the series differs between compounds; nearly all actives have a fitted effect of over 50% in size
Summary of the method: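 Tox21 10K qHTS, HEK293, 600 cells/well, RealTime-Glo reagent co-dispensed with cells; 5 h preincubation, compound by pintool, 37 C, luminescence at 0–40 h.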

[2] = qHTS RealTime-Glo MT Cell Viability Assay in HepG2 cells - 8 hour (AID 1224873); note: nearly all actives have a fitted effect of over 55% in size
Summary of the method: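 HepG2 cells (600/well) mixed with RealTime-Glo MT reagent, settled 5 h at 37 C/5% CO2 before compound addition. Nonlytic NanoLuc luminescence from viable-cell prosubstrate reduction read repeatedly during 40 h treatment at 37 C.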

[3] = qHTS RealTime-Glo MT Cell Viability Assay in HEK293 cells - 40 hour (AID 1224874); details: RealTime-Glo luminescence; max response: stronger effect = lower value; note: nearly all actives have a fitted effect of over 50% in size
Summary of the method: (§1)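 Viable HEK293 cells reduce a cell-permeant prosubstrate; the product diffuses out and is consumed by NanoLuc in the medium to give light. Compounds went in after a 5 h incubation and plates were read over the treatment course.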

[4] = A CellTox Green Cytotoxicity Assay to monitor cytotoxicity in HEK293 cells - 24 hour (AID 1224875); note: series mostly up to about 77 µM; nearly all actives have a fitted effect of over 45% in size
Summary of the method: (§2)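 Fluorescence intensity, read at 0, 8, 16, 24, 32 and 40 h of compound treatment, reflected dye binding to DNA of dead HEK293 cells; compounds (23 nL, DMSO) were added 5 h after plating cells with reagent.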

[5] = A CellTox Green Cytotoxicity Assay to monitor cytotoxicity in HepG2 cells - 16 hour (AID 1224876); note: nearly all actives have a fitted effect of over 45% in size
Summary of the method: (§3)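 Using 1536-well format, dye-containing HepG2 suspension was seeded, allowed 5 h at 37 C/5% CO2, dosed by pintool with compounds, positive and negative controls, and imaged for fluorescence across 40 h.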

[6] = qHTS RealTime-Glo MT Cell Viability Assay in HepG2 cells - 32 hour (AID 1224877); note: nearly all actives have a fitted effect of over 55% in size
Summary of the method: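 Cells + NanoLuc/prosubstrate dispensed (600 cells/well) → 5 h at 37 C/5% CO2 → compounds in DMSO transferred → 40 h incubation at 37 C, luminescence read at 0, 8, 16, 24, 32, 40 h.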

[7] = A CellTox Green Cytotoxicity Assay to monitor cytotoxicity in HepG2 cells - 24 hour (AID 1224878); note: nearly all actives have a fitted effect of over 45% in size
Summary of the method: as §3

[8] = A CellTox Green Cytotoxicity Assay to monitor cytotoxicity in HepG2 cells - 40 hour (AID 1224879); note: nearly all actives have a fitted effect of over 40% in size
Summary of the method: as §3

[9] = qHTS RealTime-Glo MT Cell Viability Assay in HEK293 cells - 0 hour (AID 1224880); note: top concentration of the series differs between compounds; nearly all actives have a fitted effect of over 45% in size
Summary of the method: as §1

[10] = A CellTox Green Cytotoxicity Assay to monitor cytotoxicity in HEK293 cells - 32 hour (AID 1224881); note: nearly all actives have a fitted effect of over 40% in size
Summary of the method: as §2
% is set by controls: 0 for no effect and ±100 for the full control effect.

CCN(CC)C(=O)N(CC)CC
inactive: Potency [1] | outcome [2] | max response [3] 4.58% | Potency [4] | Potency [5] | Potency [6] | Potency [7] | Potency [8] | outcome [9] | Potency [10]

CN(C)Cc1ccccc1
inactive: Potency [1] | outcome [2] | max response [3] 7.47% | Potency [4] | Potency [5] | Potency [6] | Potency [7] | Potency [8] | outcome [9] | Potency [10]

Cc1ccsc1C(=CCCN1CCC[C@@H](C(=O)O)C1)c1sccc1C
inactive: Potency [1] | outcome [2] | max response [3] 2.02% | Potency [4] | Potency [5] | Potency [6] | Potency [7] | Potency [8] | outcome [9] | Potency [10]

OCCN1CCN(CCO)CC1
inactive: Potency [1] | outcome [2] | max response [3] 1.21% | Potency [4] | Potency [5] | Potency [6] | Potency [7] | Potency [8] | outcome [9] | Potency [10]

N#Cc1ccc(C(c2ccc(C#N)cc2)n2cncn2)cc1
inactive: Potency [1] | outcome [2] | max response [3] -0.518% | Potency [4] | Potency [5] | Potency [6] | Potency [7] | Potency [8] | outcome [9] | Potency [10]

CCCCC(CC)COC(=O)COc1cc(Cl)c(Cl)cc1Cl (stereo not given)
inactive: Potency [1] | outcome [2] | max response [3] -3.13% | Potency [4] | Potency [5] | Potency [6] | Potency [7] | Potency [8] | outcome [9] | Potency [10]

O=C(C(Cl)Cl)N1CCOC12CCCCC2
inactive: Potency [1] | outcome [2] | max response [3] 12.9% | Potency [4] | Potency [5] | Potency [6] | Potency [7] | Potency [8] | outcome [9] | Potency [10]

NC(=O)Cc1cccc(C(=O)c2ccccc2)c1N
inactive: Potency [1] | outcome [2] | max response [3] -24.1% | Potency [4] | Potency [5] | Potency [6] | Potency [7] | Potency [8] | outcome [9] | Potency [10]

CC(C)C(=O)OC/C=C/c1ccccc1
inactive: Potency [1] | outcome [2] | max response [3] -2.31% | Potency [4] | Potency [5] | Potency [6] | Potency [7] | Potency [8] | outcome [9] | Potency [10]

C/C(=N\O)[C@@H](C)NCC(C)(C)CN[C@H](C)/C(C)=N/O
inactive: Potency [1] | outcome [2] | max response [3] 0.121% | Potency [4] | Potency [5] | Potency [6] | Potency [7] | Potency [8] | outcome [9] | Potency [10]

CC(CNC1CCCCC1)OC(=O)c1ccccc1 (stereo not given)
inactive: Potency [1] | outcome [2] | max response [3] -9.26% | Potency [4] | Potency [5] | Potency [6] | Potency [7] | Potency [8] | outcome [9] | Potency [10]

CN(CC1(C)CCCO1)S(=O)(=O)c1ccc(Cl)c(S(N)(=O)=O)c1 (stereo not given)
inactive: Potency [1] | outcome [2] | max response [3] 2.08% | Potency [4] | Potency [5] | Potency [6] | Potency [7] | Potency [8] | outcome [9] | Potency [10]

COc1ccc(S(=O)(=O)Nc2nnc(CC(C)C)s2)cc1
inactive: Potency [1] | outcome [2] | max response [3] 6.93% | Potency [4] | Potency [5] | Potency [6] | Potency [7] | Potency [8] | outcome [9] | Potency [10]

Cc1c[nH]c(=S)[nH]c1=O
inactive: Potency [1] | outcome [2] | max response [3] 22.1% | Potency [4] | Potency [5] | Potency [6] | Potency [7] | Potency [8] | outcome [9] | Potency [10]

Cc1cc(S(=O)(=O)O)c(N)cc1Cl
inactive: Potency [1] | outcome [2] | max response [3] -1.1% | Potency [4] | Potency [5] | Potency [6] | Potency [7] | Potency [8] | outcome [9] | Potency [10]

CN1CCC[C@@H]1Cc1c[nH]c2ccc(CCS(=O)(=O)c3ccccc3)cc12
inactive: Potency [1] | outcome [2] | max response [3] 3.35% | Potency [4] | Potency [5] | Potency [6] | Potency [7] | Potency [8] | outcome [9] | Potency [10]

O=CCCc1ccccc1
inactive: Potency [1] | outcome [2] | max response [3] 4.45% | Potency [4] | Potency [5] | Potency [6] | Potency [7] | Potency [8] | outcome [9] | Potency [10]

CCc1nnc(NS(=O)(=O)c2ccc(N)cc2)s1
inactive: Potency [1] | outcome [2] | max response [3] 6.63% | Potency [4] | Potency [5] | Potency [6] | Potency [7] | Potency [8] | outcome [9] | Potency [10]

O=C(O)c1ccccc1Nc1cc(Cl)ccc1C(=O)O
inactive: activity change, negative = cytotoxicity [1] 1.77% [at 15.8 µM] | viability change, negative = cytotoxic [2] 0.891% [at 15.8 µM] | max response [3] 2.59% | activity change [4] -4.95% [at 15.8 µM, stronger effect = higher value] | cytotoxicity increase [5] 1.42% [at 15.8 µM] | activity change, negative = cytotoxic [6] -8.29% [at 15.8 µM] | cytotoxicity [7] 9.31% [at 15.8 µM] | cytotoxicity increase [8] 28.2% [at 15.8 µM] | activity change, negative = cytotoxicity [9] -6.06% [at 15.8 µM] | cytotoxicity increase [10] -11.6% [at 15.8 µM]

O=C1N(c2ccccc2)c2ccccc2C1(Cc1ccncc1)Cc1ccncc1
inactive: Potency [1] | outcome [2] | max response [3] 5.52% | Potency [4] | Potency [5] | Potency [6] | Potency [7] | Potency [8] | outcome [9] | Potency [10]

ClC(Cl)Cl
inactive: Potency [1] | outcome [2] | max response [3] 6.53% | Potency [4] | Potency [5] | Potency [6] | Potency [7] | Potency [8] | outcome [9] | Potency [10]

NCCC(O)(P(=O)(O)O)P(=O)(O)O
inactive: Potency [1] | outcome [2] | max response [3] 3.89% | Potency [4] | Potency [5] | Potency [6] | Potency [7] | Potency [8] | outcome [9] | Potency [10]
